In the library only some 10% were active in any assay of this set; here they are far more common.
Six1-Eya2 inh = qHTS Assay for Inhibitors of the Six1/Eya2 Interaction; AID 651725, 2012; actives 0.56% (n = 360,000); Homeobox protein SIX1 (Homo sapiens) + Protein phosphatase EYA2 (Homo sapiens), …; activity change, % (concentration not given with the values); AlphaScreen GST-Six1/His-Eya2 binding, biochemical; hits give low values; in the data active = activity change below about -65%; inconclusive = mostly about -30% to -63%; also: % is scaled to controls: 0 for no effect and ±100 for the full control effect
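Homogeneous AlphaScreen proximity assay pairing GST-Six1 with His-tagged Eya2 (added as 5X mix: 250 nM and 500 nM) in 50 mM Tris pH 8.0, 300 mM NaCl, 1 mM TCEP. Glutathione donor and nickel acceptor beads; 1 h, 37 °C, dark.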
BAZ2B block = qHTS Assay for Inhibitors of BAZ2B; Bromodomain adjacent to zinc finger domain protein 2B (Homo sapiens), Q9UIF8; AlphaScreen BAZ2B-H3K14Ac peptide displacement; Potency, µM (highest dose often 114 µM), for the others: at the highest dose activity change, negative = inhibition, hits mostly inhibitors; actives 4.4% (n = 360,000); also: potency is read from the fitted curve at half-maximal effect; % is scaled to controls: 0 for no effect and ±100 for the full control effect; nearly all actives have a fitted effect of over 60% in size
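Complex of BAZ2B and biotin-H3K14Ac (50 nM apiece) forms over 30 min at RT, then faces library compounds up to 110 uM for another 30 min; AlphaScreen beads added, 20 min dark incubation, luminescence read.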
CtBP-E1A blk = qHTS Assay for Inhibitors of the CtBP/E1A Interaction; CtBP / adenovirus E1A interaction (AlphaScreen); AlphaScreen GST-E1A/His-CtBP binding, 1536-well; hits give low values; activity change, % (test concentration not listed); actives 0.49% (n = 340,000); AID 651724, 2012; in the data active = activity change below about -65%; inconclusive = mostly about -30% to -63%; also: % is scaled to controls: 0 for no effect and ±100 for the full control effect
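AlphaScreen with 125 nM GST-E1A and 125 nM His-CtBP (5X stocks) in Tris pH 8.0, 300 mM NaCl, BSA, Tween 20, TCEP. Compounds preincubated 2 h at 37 deg C, then glutathione donor/nickel acceptor beads added for 1 h at 37 deg C in dark.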
JMJD2A Tudor = qHTS Assay for Inhibitors of JMJD2A-Tudor Domain. AlphaScreen JMJD2A-Tudor / H3K4me3 peptide binding. Potency, µM (series often up to 114 µM), without a hit: at the top dose activity change, negative = inhibition, hits mostly inhibitors. actives 4.4% (n = 390,000). AID 504339, 2011; also: potency is read from the fitted curve at half-maximal effect; % is scaled to controls: 0 for no effect and ±100 for the full control effect; nearly all actives have a fitted effect of over 50% in size
HP1b binding inh = HTS for Inhibitors of HP1-beta Chromodomain Interactions with Methylated Histone Tails | Chromobox protein homolog 1 (Homo sapiens), P83916 | AlphaScreen HP1-beta / biotin-H3K9me3 peptide binding | Potency, µM (top dose mostly 114 µM), for inactives: at the highest dose activity change, negative = inhibition, actives largely listed as inhibitors | actives 0.56% (n = 390,000); also: potency is read from the fitted curve at half-maximal effect; nearly all actives have a fitted effect of over 70% in size
Target sequence (P83916 whole entry, looked up): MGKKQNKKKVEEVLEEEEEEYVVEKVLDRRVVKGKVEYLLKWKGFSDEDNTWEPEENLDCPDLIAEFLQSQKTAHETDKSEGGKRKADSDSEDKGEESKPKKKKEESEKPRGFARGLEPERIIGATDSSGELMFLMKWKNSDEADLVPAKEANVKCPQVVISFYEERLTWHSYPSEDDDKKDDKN
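HP1-beta protein (50 nM final) preincubated 30 min at room temperature with biotinylated H3(1-18)K9me3 peptide (50 nM) in PBS pH 7.4, 0.01% Tween-20, then compound added for 30 min. AlphaScreen streptavidin donor/nickel chelate acceptor beads (10 ug/mL final), 30 min dark, luminescence read.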
G9a block = qHTS Assay for Inhibitors of Histone Lysine Methyltransferase G9a; Histone-lysine N-methyltransferase EHMT2 (Homo sapiens), Q96KQ7; G9a H3K9 monomethylation, AlphaScreen, 2 h; Potency, µM (series often up to 102 µM), for inactives: at the top dose activity, negative = inhibition, usual class: inhibitors; actives 8.8% (n = 350,000); AID 504332, 2011; also: potency is read from the fitted curve at half-maximal effect; % is scaled to controls: 0 for no effect and ±100 for the full control effect; nearly all actives have a fitted effect of over 75% in size
Target sequence (Q96KQ7 913-1193 limits assumed): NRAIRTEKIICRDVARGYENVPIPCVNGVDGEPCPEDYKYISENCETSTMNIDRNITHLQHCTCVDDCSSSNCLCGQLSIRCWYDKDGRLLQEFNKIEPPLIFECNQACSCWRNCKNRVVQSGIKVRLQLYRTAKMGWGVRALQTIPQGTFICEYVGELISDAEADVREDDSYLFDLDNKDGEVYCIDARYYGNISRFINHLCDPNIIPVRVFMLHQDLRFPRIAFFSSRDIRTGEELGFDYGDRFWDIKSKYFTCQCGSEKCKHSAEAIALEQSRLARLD
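Chemiluminescent proximity detection of H3K9 monomethylation, read after 10 min bead incubation in the dark. Reaction: 20 nM G9a, 500 nM biotin-H3K9 peptide, 20 uM SAM cofactor, 2 h, room temperature, following 15 min enzyme-compound preincubation.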
* = called active by the depositor; ? = inconclusive; / = not tested or not shown; [ ] = remark or other dose. Unless noted, calls follow the shape of the dose curve; as a rule, active = well fitted inhibition curve with a large enough effect; inconclusive = small, poorly fitted or top-dose-only effect; inactive = no such curve, though single readings can be large or run the other way.

SMILES	Six1-Eya2 inh	BAZ2B block	CtBP-E1A blk	JMJD2A Tudor	HP1b binding inh	G9a block
O=C1c2ccccc2C(=O)N1c1ccc(O)cc1	/	/	/	-15.6%	15.3%	/
S=c1[nH]nc([C@@H]2C[C@H]2c2ccccc2)n1-c1ccccc1Cl	-2.0	-22.9%	/	?	44.2%	5.01µM*
Cc1ccc(C2C(C(=O)c3cc4ccccc4o3)=C(O)C(=O)N2CCN2CCOCC2)o1 (stereo not given)	-4.1	?	-4.2	89.1µM*	10.0%	?
O=C1S/C(=C\c2ccccn2)C(=O)N1Cc1ccccc1F	6.5	6.2%	-2.4	-20.0%	0.9%	17.8µM*
Cc1cc(C)nc(NS(=O)(=O)c2ccc(Br)s2)c1	5.5	-1.6%	-2.5	-21.4%	30.1%	50.1µM*
CNC(=S)Nc1cccc(C(C)=O)c1	3.1	-17.3%	2.5	-3.7%[11.4 µM]	21.6%	-17.4%
CN(C)/[N+]([O-])=N/Oc1cc(O/[N+]([O-])=N/N2CCCC2CO)c([N+](=O)[O-])cc1[N+](=O)[O-] (stereo not given)	/	/	/	-24.8%	1.5%	/
CO/N=C\CC(=O)Nc1ccc(Cl)cc1Cl	-1.3	6.7%	0.0	14.1µM*	3.2%	10.1%[59 µM]
COc1cc(Nc2nc3ccc(Cl)cc3nc2-n2nc(C)cc2C)cc(OC)c1	/	35.1%	/	48.3%	27.8%	40.4%[59 µM]
O=C(Nc1ccc(Nc2ccccc2)cc1)c1ccc(Cl)c([N+](=O)[O-])c1	?	39.8µM*	/	50.1µM*	?	/
COc1ccc(S(=O)(=O)Nc2cc(C(=O)NCCC(C)C)ccc2N2CCOCC2)cc1	24.0	-30.0%	36.1	-11.7%	39.4%	50.1µM*
O=C(O)CCCCCNS(=O)(=O)c1ccc2c3c(cccc13)C(=O)N2	?	-35.9%	7.3	-2.1%	38.2%	79.4µM*
CN(C)c1ccc(C=C2SC(=S)NC2=O)cc1	-25.3	/	-12.9	?	-9.9%[57 µM]	/
CC(=O)C(C(C)=O)C(NC(=O)c1cccnc1)(C(F)(F)F)C(F)(F)F	5.8	-24.4%	11.5	3.55µM*	20.0%	-15.6%[59 µM]
Cn1ccnc1Sc1cc(NCCCO)c([N+](=O)[O-])c2nonc12	?	-8.0%	-9.7	-16.1%	3.0%	56.2µM*
Cc1ccc(S(=O)(=O)N2CCOCC2)cc1C(=O)Nc1ccc(N2CCCCCC2)cc1	?	39.8µM*	?	22.4µM*	?	0.3%[0.501 µM]
CC(C)S(=O)(=O)c1oc(-c2cccs2)nc1S(=O)(=O)c1ccc(F)cc1	/	-9.1%	/	-24.0%	24.7%	?
O=C(N/N=C/c1cc(Cl)ccc1O)c1ccncc1	-91.9*	20µM*	-95.5*	?	-11.3%	61.9%[12.7 µM]
Cc1ccc(NC(=O)C(Cc2ccccc2)NS(=O)(=O)c2cccc3nsnc23)c(C)c1 (stereo not given)	/	/	/	?	8.2%	1.5%[59 µM]
Cc1nc2ccccc2c(=O)n1NC(=O)/C=C/c1ccccc1	-0.4	9.8%	-11.1	-7.7%	25.1%	15.4%[59 µM]
CCC(=O)N(C1=C(NC(C)C)C(=O)c2ccccc2C1=O)C(C)C	-3.1	-31.1%	-16.0	-23.7%	-0.4%	44.7µM*
Cc1ccc(S(=O)(=O)N2CCCC(C(=O)NCCc3ccc(Cl)cc3)C2)cc1 (stereo not given)	0.7	/	2.3	/	/	/
O=C(NCc1cccnc1)c1cc(C2CCCCN2C(=O)CCCc2ccccc2)on1 (stereo not given)	5.3	/	4.4	/	/	/
COc1ccc(NC(=S)NCc2ccc(S(N)(=O)=O)cc2)cc1OC	-8.2	-9.5%	-23.3	?	36.6%	?
CCOC(=O)N1CCN(c2cc3[nH]c(=S)[nH]c3cc2F)CC1	-1.5	4.0%	3.5	44.7µM*	-29.3%	2.24µM*
SMILES	Six1-Eya2 inh	BAZ2B block	CtBP-E1A blk	JMJD2A Tudor	HP1b binding inh	G9a block
CCOC(=O)c1c(S(=O)(=O)N2CCN(c3ccccc3OC)CC2)c(C)n(C)c1C	/	-0.6%[57.1 µM]	/	-34.3%	-15.9%	-20.3%[59 µM]
CC1(C)C[C@@H]1C(=O)N/C(=C\CCCCSC[C@H](N)C(=O)O)C(=O)O	-1.6	-0.1%	8.1	-4.3%	51.0%	-2.7%[12.7 µM]
Cc1ccc(C(C(=O)NCc2ccco2)N(C(=O)Cn2nnc3ccccc32)c2ccccc2)o1 (stereo not given)	-8.2	-7.6%	-1.7	-33.8%	-18.7%	44.7µM*
O=C(Nc1nc(-c2ccccn2)cs1)C1COc2ccccc2O1 (stereo not given)	-90.6*	20µM*	?	56.2µM*	44.4%	-2.9%[59 µM]
CCn1c(CC(C)C)n[nH]c1=S	2.7	10.4%	7.9	?	33.4%	/
COc1ccc(CN2CCN(C(=O)c3ccco3)CC2)cc1OCc1ccccc1	2.8	56.2µM*	-6.7	?	?	11.2µM*
COc1ccccc1-c1cc(C(=O)NCCN2CCOCC2)no1	0.0	-0.1%	-0.8	-8.4%	7.5%	-30.3%
CC(=O)NC(Nc1nc2c(s1)CCCC2)(C(F)(F)F)C(F)(F)F	4.6	-3.1%	7.5	-2.4%	?	50.1µM*
O=C(NC1CCCCC1)N1CCN(C(c2ccccc2)c2ccccc2)CC1	-2.2	19.0%	2.1	-22.7%	22.7%	-7.9%
Cc1ccc(C)c(CSc2nnc(C)n3c2cc2sccc23)c1	/	-13.8%	/	-12.5%	30.6%	-8.4%[59 µM]
CC(=O)c1sc(N/N=C\c2c(O)ccc3ccccc23)nc1C	-21.3	/	?	?	97.1%	/
CC(C)c1ccc(S(=O)(=O)N2CCN(C(=O)[C@@H]3CCCN3C(=O)c3cccs3)CC2)cc1	-2.9	-2.5%	-1.2	-9.0%	28.6%	44.7µM*
Cc1ccc(CN2CCN(/N=C/c3cc(Br)cc(Br)c3O)CC2)c(C)c1	-10.4	1.4%	-9.5	-11.3%[57.1 µM]	50.7%	39.8µM*
Cc1n[nH]c(=S)n(NC(=O)/C=C/C(=O)Nn2c(=S)[nH]nc(C)c2=O)c1=O	-88.3*	25.1µM*	?	12.6µM*	?	?
O=C(NCCCN1CCOCC1)c1ccc(N2CCOCC2)c([N+](=O)[O-])c1	8.3	1.9%	4.6	-16.0%	7.9%	50.0%
c1ccc2c(c1)ncn2CCOCCOCCn1cnc2ccccc21	1.3	70.8µM*	-2.2	-18.0%	25.1%	?

Compound activity: PubChem BioAssay, National Center for Advancing Translational Sciences (NCATS)
